Measured values from PubChem BioAssay (NCI).
Compounds without any hit were thinned out: in the full panel of roughly 79,000, 15% have a hit. Active and inactive are the calls of the source. Rule as the data show it: active = growth inhibition above about 70%; inactive = the rest.

Assays:
[1] = NCI Yeast Anticancer Drug Screen. Data for the rad52 strain (AID 147);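 also: 0% = growth of vehicle-treated control cultures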; settings: S. cerevisiae rad52 mutant growth inhibition, stronger effect = higher value
How it was run: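 Compounds are applied to a genetically defined yeast strain lacking normal DNA damage repair, and inhibition of growth is expressed relative to cultures given vehicle only.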

[2] = NCI Yeast Anticancer Drug Screen. Data for the wt1 strain (AID 149);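 also: 0% = growth of vehicle-treated wt1 cultures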; settings: S. cerevisiae wt1 strain (SPY 50644) growth inhibition, stronger effect = higher value
How it was run: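 Compounds are added to wt1 yeast cultures. Growth is then measured. Inhibition is expressed relative to vehicle-treated controls.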

[3] = NCI Yeast Anticancer Drug Screen. Data for the rad50EPP+ strain (AID 151);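 also: 0% = growth of vehicle-treated control cultures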; settings: S. cerevisiae rad50 mutant strain, stronger effect = higher value
How it was run: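 Compounds were applied to the rad50EPP+ yeast strain, which bears a defined DNA repair alteration, and growth inhibition was determined relative to vehicle-treated cultures.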

[4] = NCI Yeast Anticancer Drug Screen. Data for the mgt1 strain (AID 153); settings: S. cerevisiae mgt1 mutant growth inhibition, stronger effect = higher value
How it was run: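 Strain: mgt1 yeast, one of a set carrying defined DNA damage repair or cell cycle control alterations. Compound-treated growth compared with vehicle.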

[5] = NCI Yeast Anticancer Drug Screen. Data for the rad50 strain (AID 155);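 also: 0% = growth of vehicle-only cultures of the same strain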; settings: S. cerevisiae rad50 strain growth inhibition, stronger effect = higher value
How it was run: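 Inhibition values express reduced yeast growth in compound-treated cultures relative to vehicle-treated controls.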

[6] = NCI Yeast Anticancer Drug Screen. Data for the mec2-1 strain (AID 157); settings: S. cerevisiae mec2-1 strain, stronger effect = higher value
How it was run: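 Strain: mec2-1 (DNA repair/cell cycle alteration). Compound exposure, then growth measured; inhibition expressed relative to vehicle.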

[7] = NCI Yeast Anticancer Drug Screen. Data for the rad14 strain (AID 159);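 also: 0% = growth of vehicle-treated control cultures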; settings: S. cerevisiae rad14 strain growth inhibition, stronger effect = higher value
How it was run: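 A mutant yeast strain defective in DNA damage repair is treated with compound; inhibition of its growth is scored against untreated, vehicle-exposed cultures.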

[8] = NCI Yeast Anticancer Drug Screen. Data for the sgs1 mgt1 strain (AID 161);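 also: 0% = growth of cultures given vehicle only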; settings: S. cerevisiae sgs1 mgt1 strain, stronger effect = higher value
How it was run: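 Genetically altered yeast, compound exposure, growth inhibition relative to vehicle.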

[9] = NCI Yeast Anticancer Drug Screen. Data for the CLN2oe strain (AID 163);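 also: 0% = growth of vehicle-only control cultures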; settings: S. cerevisiae CLN2oe strain, stronger effect = higher value
How it was run: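 Growth of a genetically modified yeast strain is measured after compound exposure and compared with cultures given vehicle alone.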

[10] = NCI Yeast Anticancer Drug Screen. Data for the cln2 rad14 strain (AID 165);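 also: 0% = growth equal to vehicle treated cultures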; settings: S. cerevisiae cln2 rad14 strain, stronger effect = higher value
How it was run: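 Compounds are applied to the cln2 rad14 yeast strain, and growth is then compared with that of vehicle-treated cultures to give inhibition.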

[11] = NCI Yeast Anticancer Drug Screen. Data for the bub3 strain (AID 167); settings: S. cerevisiae bub3 mutant strain, stronger effect = higher value
How it was run: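 Steps: expose the mutant yeast strain to compound; grow alongside vehicle-treated cultures; measure growth; express inhibition against the vehicle cultures.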

[12] = NCI Yeast Anticancer Drug Screen. Data for the mlh1 strain (AID 171);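 also: 0% = growth of vehicle-treated control cultures of the same strain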; settings: S. cerevisiae mlh1 strain growth inhibition, stronger effect = higher value
How it was run: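 Growth of the mutant yeast strain after compound exposure, expressed as inhibition relative to vehicle-only controls.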

[13] = NCI Yeast Anticancer Drug Screen. Data for the sgs1 strain (AID 173);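 also: 0% = growth of vehicle-only control cultures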; settings: S. cerevisiae sgs1 mutant, stronger effect = higher value
How it was run: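 Growth of a yeast strain bearing a defined genetic alteration is measured after compound treatment. Inhibition is expressed relative to vehicle-only controls.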

[14] = NCI Yeast Anticancer Drug Screen. Data for the mlh1 rad18 strain (AID 175); settings: S. cerevisiae mlh1 rad18 strain growth inhibition, stronger effect = higher value
How it was run: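 Read-out is yeast growth inhibition, calculated against vehicle-only controls. The compound was applied to a strain engineered with DNA damage repair alterations.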

[15] = NCI Yeast Anticancer Drug Screen. Data for the rad18 strain (AID 177); settings: S. cerevisiae rad18 mutant growth inhibition, stronger effect = higher value
How it was run: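 Growth of the mutant yeast strain after compound exposure, normalised to vehicle-only cultures.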

[16] = at 5.0 µM (retest, dose inferred, filed as 0.5)
[17] = at 50.0 µM (retest, dose inferred, filed as 5.0)

Measured: growth inhibition

O=C1C(=O)c2ccccc2C=C1[N+](=O)[O-]
inactive: [1]; at 1.2 µM 3% | [1]; at 3.7 µM 11% | [1]; at 11.0 µM 26% | [2]; at 1.2 µM 3% | [2]; at 3.7 µM 5% | [2]; at 11.0 µM 9% | [2]; at 33.0 µM 15% | [2]; at 100.0 µM 26% | [3]; at 1.2 µM -1% | [3]; at 3.7 µM -1% | [3]; at 11.0 µM 5% | [3]; at 33.0 µM 15% | [3]; at 100.0 µM 29% | [4]; at 1.2 µM 2% | [4]; at 3.7 µM 10% | [4]; at 11.0 µM 9% | [4]; at 33.0 µM 15% | [4]; at 100.0 µM 58% | [5]; at 1.2 µM 0% | [5]; at 3.7 µM 9% | [5]; [16] -12% | [5]; at 11.0 µM 12% | [5]; at 33.0 µM 36% | [5]; [17] 30% | [5]; at 50.0 µM 50.5% | [6]; at 1.2 µM 2% | [6]; at 3.7 µM 5% | [6]; [16] 8% | [6]; at 11.0 µM 13% | [6]; at 33.0 µM 18% | [6]; [17] 13% | [6]; at 50.0 µM 29.4% | [6]; at 100.0 µM 35% | [7]; at 1.2 µM 2% | [7]; at 3.7 µM 17% | [7]; at 11.0 µM 15% | [7]; at 33.0 µM 37% | [8]; [16] 14% | [9]; at 1.2 µM 2% | [9]; at 3.7 µM 3% | [9]; at 11.0 µM 9% | [9]; at 33.0 µM 17% | [9]; at 100.0 µM 23% | [10]; [16] -13% | [10]; [17] 14% | [10]; at 50.0 µM 16.8% | [11]; at 1.2 µM 0% | [11]; at 3.7 µM 3% | [11]; [16] -14% | [11]; at 11.0 µM 1% | [11]; at 33.0 µM 4% | [11]; [17] 8% | [11]; at 50.0 µM 8.85% | [11]; at 100.0 µM 49% | [12]; at 1.2 µM 1% | [12]; at 3.7 µM 1% | [12]; at 11.0 µM 3% | [12]; at 33.0 µM 22% | [13]; at 1.2 µM 4% | [13]; at 3.7 µM 11% | [13]; at 11.0 µM 30% | [13]; at 33.0 µM 65% | [14]; [16] 0% | [14]; [17] 64% | [14]; at 50.0 µM 68.8% | [15]; at 1.2 µM 22% | [15]; at 3.7 µM 54%
active: [1]; at 33.0 µM 70% | [1]; at 100.0 µM 91% | [5]; at 100.0 µM 82% | [7]; at 100.0 µM 86% | [8]; [17] 77% | [8]; at 50.0 µM 73.7% | [12]; at 100.0 µM 83% | [13]; at 100.0 µM 92% | [15]; at 11.0 µM 89% | [15]; at 33.0 µM 94% | [15]; at 100.0 µM 95%

CCCN(CCC)CC(O)c1cc(-c2ccc(Cl)cc2)nc2c(C)c(Cl)ccc12 (stereo unspecified)
inactive: [1]; at 1.2 µM -2% | [1]; at 3.7 µM 2% | [2]; at 1.2 µM -1% | [2]; at 3.7 µM -3% | [3]; at 1.2 µM -2% | [3]; at 3.7 µM 1% | [4]; at 1.2 µM -2% | [4]; at 3.7 µM -3% | [5]; at 1.2 µM -3% | [5]; at 3.7 µM 7% | [5]; [16] 34% | [6]; at 1.2 µM -6% | [6]; at 3.7 µM -8% | [6]; [16] 9% | [7]; at 1.2 µM -2% | [7]; at 3.7 µM 13% | [8]; [16] 36% | [9]; at 1.2 µM -3% | [9]; at 3.7 µM -3% | [10]; [16] 9% | [11]; at 1.2 µM -5% | [11]; at 3.7 µM -6% | [11]; [16] 6% | [12]; at 1.2 µM -3% | [12]; at 3.7 µM -2% | [13]; at 1.2 µM -2% | [13]; at 3.7 µM 3% | [14]; [16] 27% | [15]; at 1.2 µM -4% | [15]; at 3.7 µM -5%
active: [1]; at 11.0 µM 98% | [1]; at 33.0 µM 96% | [1]; at 100.0 µM 93% | [2]; at 11.0 µM 98% | [2]; at 33.0 µM 98% | [2]; at 100.0 µM 97% | [3]; at 11.0 µM 85% | [3]; at 33.0 µM 96% | [3]; at 100.0 µM 96% | [4]; at 11.0 µM 99% | [4]; at 33.0 µM 98% | [4]; at 100.0 µM 96% | [5]; at 11.0 µM 98% | [5]; at 33.0 µM 96% | [5]; [17] 95% | [5]; at 50.0 µM 98.4% | [5]; at 100.0 µM 93% | [6]; at 11.0 µM 99% | [6]; at 33.0 µM 98% | [6]; [17] 98% | [6]; at 50.0 µM 98.9% | [6]; at 100.0 µM 96% | [7]; at 11.0 µM 99% | [7]; at 33.0 µM 98% | [7]; at 100.0 µM 97% | [8]; [17] 97% | [8]; at 50.0 µM 98.5% | [9]; at 11.0 µM 97% | [9]; at 33.0 µM 98% | [9]; at 100.0 µM 94% | [10]; [17] 93% | [10]; at 50.0 µM 97.6% | [11]; at 11.0 µM 99% | [11]; at 33.0 µM 97% | [11]; [17] 96% | [11]; at 50.0 µM 97.4% | [11]; at 100.0 µM 94% | [12]; at 11.0 µM 99% | [12]; at 33.0 µM 98% | [12]; at 100.0 µM 95% | [13]; at 11.0 µM 98% | [13]; at 33.0 µM 97% | [13]; at 100.0 µM 95% | [14]; [17] 96% | [14]; at 50.0 µM 98.7% | [15]; at 11.0 µM 98% | [15]; at 33.0 µM 96% | [15]; at 100.0 µM 94%
